Compounds without any hit were thinned out: in the full panel of roughly 83,000, 20% have a hit.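 The endpoint reported here, percent growth, reads 100 for growth as untreated, 0 for no net growth and -100 for all cells dead.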 Unmarked numbers belong to inactive results. Calls of active or inactive are those of the source. The calls were made as follows: active = growth percent below 10; inactive = the rest.
Test system: OVCAR-5 ovarian
Assay: NCI-60 one-dose screen, 48 h (100 = growth as untreated, 0 = no growth, -100 = all killed)
Settings: 10 µM unless noted

Compound | growth
COc1ccc2c(c1)c(CC(=O)[Se]CC#N)c(C)n2C(=O)c1ccc(Cl)cc1 | -13.6% (active)
C=C(C)[C@@H]1CC[C@]2(COCCCNCCC#N)CC[C@]3(C)[C@H](CC[C@@H]4[C@@]5(C)CC[C@H](OCCCNCCC#N)C(C)(C)[C@@H]5CC[C@]43C)[C@@H]12 | 83.7%
CCN1CCN(Cc2cn(-c3ccc(S(N)(=O)=O)cc3)nn2)CC1 | 108%
COc1cc(OC)c(/C=C/S(=O)(=O)Cc2ccc(OC)c(NCC(=O)NO)c2)c(OC)c1 | 33.6%
CS(=O)(=O)Nc1cc(-c2ccc3ncc(C#N)c(NCc4ccccc4O)c3c2)cnc1Cl | 21.7%
CC1(C)[C@@H](O)CC[C@]2(C)[C@H]3CC[C@@H]4[C@H]5[C@H](C(=O)/C=C\c6ccncc6)CC[C@]5(O)CC[C@@]4(C)[C@]3(C)CC[C@@H]12 | 47.5%
COc1ccccc1N1CCN(C2=CC(=O)C(C)=C(C)C2=O)CC1 | 107%
O=C(CSc1nnc(-c2ccc(Cl)cc2)n1-c1ccccc1)Nc1cccc(Cl)c1 | 71.7%
COc1ccccc1C(=O)Nc1cccc2c1C(=O)C(=O)C=C2 | 114%
CCc1cccc(NC(=O)CNc2cc(S(=O)(=O)N(C)C)cc(C)c2C)c1 | 84.1%
O=C(NNc1nc2cc(F)c(F)cc2n2c(CN3CC4CNCC4C3)ccc12)c1ncccn1 (stereo unspecified) | 40%
NC(N)=Nc1ccc(Nc2cccc(Nc3ccc(Cl)c(C(F)(F)F)c3)c2)cn1 | 73.8%
CCN(CC)c1ccc(NC2=C(Cl)C(=O)c3nc(C)ccc3C2=O)cc1 | 108%
CC1(C)CC[C@]2(CN)CC[C@]3(C)C(=CC[C@@H]4[C@@]5(C)CCCNC(C)(C)[C@@H]5CC[C@]43C)[C@H]2C1 | 105%
NC(=O)c1cccc(-n2ccc3cc(NC(=O)Nc4ccc(N5CCOCC5)c(C(F)(F)F)c4)ccc32)n1 | 28%
C#CCn1cccc1CNc1ccc(OC)cc1 | -89.5% (active)
O=C1[C@@H]2Cc3c([nH]c4ccccc34)[C@H](c3c(Cl)cccc3Cl)N2C(=O)CN1C1CCN(CC2CCCCC2)CC1 | 93.4%
C#CCC#CCN1CCC[C@H]1C(=O)NCC(=O)OC | 107%
COc1ccc(-c2cc(-c3ccc(Cl)cc3)c(C#N)c(=O)n2Cc2ccc(C(=O)O)cc2)cc1 | 105%

Compound | growth
COc1ccc2c(c1)Oc1nc(N)c(C#N)c(N)c1C2Sc1ccc(C)cc1 (stereo unspecified) | 15.9%
N#Cc1cccc(CN2CCc3ncn(Cc4ccc(Cl)cc4)c(=O)c3C2)c1 | 23.8%
Cc1nc2ncc(-c3ccc4ncnc(NCc5ccccc5)c4c3)cc2[nH]1 | 42.6%
N=c1c2cc(-c3ccccc3)oc2ncn1/N=C/c1ccc(Cl)cc1 | 51.7%
COc1ccc(N2C(=O)c3cc(Cl)ccc3NC2SCc2ccccc2)cc1 (stereo unspecified) | 102%
COc1c(N2CC3CCCNC3C2)c(F)cc2c(=O)c(C(=O)N/N=C/c3c[nH]c4ccccc34)cn(C3CC3)c12 (stereo unspecified) | 116%
NC/C(=C/F)COc1ccc2nc(NCc3cccnc3)oc2c1 | 113%
C=CC(=O)N1CCC=C(c2cc3c(N[C@H](C)c4ccccc4)ncnc3[nH]2)C1 | 49.8%
CS(=O)(=O)Nc1cc(-c2ccc3ncc(C#N)c(Nc4cccc(Cl)c4F)c3c2)cnc1Cl | 21.2%
CCCn1cnc2c(c1=N)C(c1ccc(F)cc1)c1sc3c(CC)cccc3c1O2 (stereo unspecified) | 23.3%
O=S(=O)(NCCCNc1nccc(-c2[nH]c(-c3ccccc3)nc2-c2ccc(Cl)c(O)c2)n1)c1cccc2ccccc12 | 67.1%
N#Cc1cnc2ccc(-c3cnc(N)nc3)cc2c1N1CCc2cc(F)c(Cl)cc21 | 19.8%
CNc1ncc2cc(-c3ccc(-c4ncccc4F)cc3Cl)c(=O)n(CC3OCC(N)CO3)c2n1 (stereo unspecified) | 44.1%
ClC(Cl)c1nc(-c2ccco2)n2nc(-c3ccccc3)cc2n1 | 2.76% (active)
NC(N)=Nc1ccc(Oc2cccc(Nc3ccc(Cl)cc3)c2)cn1 | 48.3%
CC1=CC(=O)C2=C(C)CC(OC(=O)CCc3ccccc3)[C@@H]3[C@H](OC(=O)[C@@H]3C)[C@@H]12 (stereo partly specified) | 95.9%
CC/C(=C/c1cc(OC)ccc1O)c1ccc2cc(OC)ccc2[o+]1 | 82.8%
COc1ccc(C(=O)c2c(N)c(C#N)cn2-c2ccccc2OC)cc1 | 76.7%
CCc1ccc(SC2c3ccc(N(CC)CC)cc3Oc3nc(N)c(C#N)c(N)c32)cc1 (stereo unspecified) | -84.2% (active)

Test system: OVCAR-4 ovarian
Assay: as above
Settings: 10 µM unless noted

Compound | growth
COc1ccc2c(c1)c(CC(=O)[Se]CC#N)c(C)n2C(=O)c1ccc(Cl)cc1 | 27.7%
C=C(C)[C@@H]1CC[C@]2(COCCCNCCC#N)CC[C@]3(C)[C@H](CC[C@@H]4[C@@]5(C)CC[C@H](OCCCNCCC#N)C(C)(C)[C@@H]5CC[C@]43C)[C@@H]12 | 23.9%
CCN1CCN(Cc2cn(-c3ccc(S(N)(=O)=O)cc3)nn2)CC1 | 108%
COc1cc(OC)c(/C=C/S(=O)(=O)Cc2ccc(OC)c(NCC(=O)NO)c2)c(OC)c1 | 45.3%
CS(=O)(=O)Nc1cc(-c2ccc3ncc(C#N)c(NCc4ccccc4O)c3c2)cnc1Cl | 14.1%
CC1(C)[C@@H](O)CC[C@]2(C)[C@H]3CC[C@@H]4[C@H]5[C@H](C(=O)/C=C\c6ccncc6)CC[C@]5(O)CC[C@@]4(C)[C@]3(C)CC[C@@H]12 | 38.5%
COc1ccccc1N1CCN(C2=CC(=O)C(C)=C(C)C2=O)CC1 | 93.2%
O=C(CSc1nnc(-c2ccc(Cl)cc2)n1-c1ccccc1)Nc1cccc(Cl)c1 | -5.99% (active)
COc1ccccc1C(=O)Nc1cccc2c1C(=O)C(=O)C=C2 | 74.8%
CCc1cccc(NC(=O)CNc2cc(S(=O)(=O)N(C)C)cc(C)c2C)c1 | 56.3%
O=C(NNc1nc2cc(F)c(F)cc2n2c(CN3CC4CNCC4C3)ccc12)c1ncccn1 (stereo unspecified) | 21.6%
NC(N)=Nc1ccc(Nc2cccc(Nc3ccc(Cl)c(C(F)(F)F)c3)c2)cn1 | 45.4%
CCN(CC)c1ccc(NC2=C(Cl)C(=O)c3nc(C)ccc3C2=O)cc1 | -97% (active)
CC1(C)CC[C@]2(CN)CC[C@]3(C)C(=CC[C@@H]4[C@@]5(C)CCCNC(C)(C)[C@@H]5CC[C@]43C)[C@H]2C1 | 103%
NC(=O)c1cccc(-n2ccc3cc(NC(=O)Nc4ccc(N5CCOCC5)c(C(F)(F)F)c4)ccc32)n1 | 3.71% (active)
C#CCn1cccc1CNc1ccc(OC)cc1 | -63.8% (active)
O=C1[C@@H]2Cc3c([nH]c4ccccc34)[C@H](c3c(Cl)cccc3Cl)N2C(=O)CN1C1CCN(CC2CCCCC2)CC1 | 90.2%
C#CCC#CCN1CCC[C@H]1C(=O)NCC(=O)OC | 97.3%
COc1ccc(-c2cc(-c3ccc(Cl)cc3)c(C#N)c(=O)n2Cc2ccc(C(=O)O)cc2)cc1 | 88.6%

Compound | growth
COc1ccc2c(c1)Oc1nc(N)c(C#N)c(N)c1C2Sc1ccc(C)cc1 (stereo unspecified) | 15.1%
N#Cc1cccc(CN2CCc3ncn(Cc4ccc(Cl)cc4)c(=O)c3C2)c1 | 16.5%
Cc1nc2ncc(-c3ccc4ncnc(NCc5ccccc5)c4c3)cc2[nH]1 | 48%
N=c1c2cc(-c3ccccc3)oc2ncn1/N=C/c1ccc(Cl)cc1 | 17.1%
COc1ccc(N2C(=O)c3cc(Cl)ccc3NC2SCc2ccccc2)cc1 (stereo unspecified) | 94.7%
COc1c(N2CC3CCCNC3C2)c(F)cc2c(=O)c(C(=O)N/N=C/c3c[nH]c4ccccc34)cn(C3CC3)c12 (stereo unspecified) | 106%
NC/C(=C/F)COc1ccc2nc(NCc3cccnc3)oc2c1 | 86.6%
C=CC(=O)N1CCC=C(c2cc3c(N[C@H](C)c4ccccc4)ncnc3[nH]2)C1 | 45.4%
CS(=O)(=O)Nc1cc(-c2ccc3ncc(C#N)c(Nc4cccc(Cl)c4F)c3c2)cnc1Cl | 19.1%
CCCn1cnc2c(c1=N)C(c1ccc(F)cc1)c1sc3c(CC)cccc3c1O2 (stereo unspecified) | 26.6%
O=S(=O)(NCCCNc1nccc(-c2[nH]c(-c3ccccc3)nc2-c2ccc(Cl)c(O)c2)n1)c1cccc2ccccc12 | 56.9%
N#Cc1cnc2ccc(-c3cnc(N)nc3)cc2c1N1CCc2cc(F)c(Cl)cc21 | 12.3%
CNc1ncc2cc(-c3ccc(-c4ncccc4F)cc3Cl)c(=O)n(CC3OCC(N)CO3)c2n1 (stereo unspecified) | 117%
ClC(Cl)c1nc(-c2ccco2)n2nc(-c3ccccc3)cc2n1 | 36.6%
NC(N)=Nc1ccc(Oc2cccc(Nc3ccc(Cl)cc3)c2)cn1 | 20.2%
CC1=CC(=O)C2=C(C)CC(OC(=O)CCc3ccccc3)[C@@H]3[C@H](OC(=O)[C@@H]3C)[C@@H]12 (stereo partly specified) | 91.6%
CC/C(=C/c1cc(OC)ccc1O)c1ccc2cc(OC)ccc2[o+]1 | 89.8%
COc1ccc(C(=O)c2c(N)c(C#N)cn2-c2ccccc2OC)cc1 | 63.3%
CCc1ccc(SC2c3ccc(N(CC)CC)cc3Oc3nc(N)c(C#N)c(N)c32)cc1 (stereo unspecified) | 7.28% (active)

Reference: PubChem BioAssay (NCI)
